Assay results from PubChem BioAssay AID651821 (The Scripps Research Institute Molecular Screening Center, 2012).
Screen size: about 370,000 compounds; about 4,700 (1.3%) were called active.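 Rule for the calls: active = inhibition above the plate cutoff, the mean of all test compounds on that plate plus 3 SD (cut at about 35% in these data); inactive = the rest.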 The sample as a whole holds a higher share of actives than the screen did.

Test: binders of r(CAG) RNA repeats, primary screen, biochemical, fluorescence (AID 651821);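 note: 0% = DMSO alone and 100% = 100 µM mitoxantrone as full dye displacement; higher means more dye released from RNA so lower well fluorescence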
Details: r(CAG) RNA repeat, TO-PRO-1 dye displacement fluorescence; at 3 µM; hits give high values

Row | SMILES | inhibition
1 | CC(CCN1CCC(C(O)(c2ccccc2)c2ccccc2)CC1)Oc1ccc(C(F)(F)F)cc1 (configuration not stated) | 2.52% (inactive)
2 | Cc1nn2c(c1-c1ccccc1)N=C(c1ccco1)CC2c1ccccc1 (configuration not stated) | 11.8% (inactive)
3 | CCc1nnc(NS(=O)(=O)c2ccc(NC(=O)c3cccc(OC(F)(F)C(F)F)c3)cc2)s1 | 72.6% (active)
4 | CC1CCCCN1S(=O)(=O)c1ccc(C(=O)Nc2nnc(-c3cccs3)o2)cc1 (configuration not stated) | 49% (active)
5 | CCN(CC)C(=O)CC[C@H]1CC[C@]2(CCCN(Cc3ccc(Cl)cc3)C2)O1 | -2.21% (inactive)
6 | O=S1(=O)c2c(cccc2N2CCCCC2)O[C@H](COCc2ccccc2)CN1C1CC1 | 5.4% (inactive)
7 | CCc1nnc(NC(=O)CCN(c2ccc(C)cc2)S(=O)(=O)c2ccccc2)s1 | 1.09% (inactive)
8 | COCC(=O)N[C@@H]1C[C@@H]2O[C@@H](CO)CC[C@@H]2O[C@@H]1CCc1ccc(-c2ccccc2)cc1 | -0.99% (inactive)
9 | CCOc1ccc(-n2c(SCC(=O)Nc3cc(C)c(NC(=O)c4ccccc4)cc3OC)nnc2-c2cccc(Cl)c2)cc1 | 12.6% (inactive)
10 | Nc1cccc(-c2cncc(N3CCN(Cc4ccccn4)CC3)n2)c1 | 2.15% (inactive)
11 | C[C@H](O)[C@@H]1CN2CCc3ccc(-c4ccc5c(c4)OCO5)cc3[C@@H]2C[C@@H]1N(C)C(=O)C1CCCCC1 | 6.89% (inactive)
12 | Cc1ccc(S(=O)(=O)CCC(=O)OCC(=O)N(C)C2CCS(=O)(=O)C2)cc1 (configuration not stated) | 2.79% (inactive)
13 | CCCCN1C(=O)/C(=C2/C=CC=CN2C)SC1=S | -1.7% (inactive)
14 | Oc1c(Cl)cc(Cl)c(Cl)c1Cc1c(O)c(Cl)cc(Cl)c1Cl | 94% (active)
15 | Cc1ccc(S(=O)(=O)NCCC(c2ccccc2)c2ccccc2)cc1C(=O)O | 42.4% (active)
16 | COc1ccc(-c2cc(C(=O)NC(C(=O)O)C(C)C)c(C)o2)cc1OC (configuration not stated) | 6.76% (inactive)
17 | Cc1cc(C(=O)Nc2ccc(C)c(S(=O)(=O)N3CCOCC3)c2)c2ccccc2n1 | 5.4% (inactive)
18 | O=C(CN1CCC(NC(=O)NCc2ccccc2)CC1)Nc1ccc2c(c1)OCCO2 | 0.82% (inactive)
19 | Cc1ccccc1-n1c(SCC(=O)Nc2cccc3ccccc23)nc(O)cc1=O | 42.6% (active)
20 | COC(=O)c1ccc(C(NC(=O)OCc2ccccc2)/C(F)=C/[C@@H](C)C(=O)O)cc1 (some centres not stated) | 7.38% (inactive)
21 | COCc1c(C(=O)N/N=C(\C)c2ccncc2)nnn1-c1nonc1N | -1.16% (inactive)
22 | Cc1cc(C)cc(OCC(=O)Nc2cc(NC(=O)COc3cc(C)cc(C)c3)cc(C(=O)O)c2)c1 | 61.8% (active)

Row | SMILES | inhibition
23 | COc1cccc(CC(=O)N2CCN(C(=O)C(=O)c3cccc(C(F)(F)F)c3)CC2)c1 | -1.34% (inactive)
24 | COP(=O)(O)CNC(=O)OCc1ccccc1 | 3.7% (inactive)
25 | COC(=O)Cc1csc(/N=C/c2c(O)n(-c3cccc(C(F)(F)F)c3)c(=O)c3ccccc23)n1 | -0.9% (inactive)
26 | CC(C)Nc1nnc(SCC(=O)c2c[nH]c3ccccc23)s1 | 3.39% (inactive)
27 | CC(=O)C1=C(O)C(=O)N(c2ccc(S(N)(=O)=O)cc2)C1c1ccccc1F (configuration not stated) | 2.58% (inactive)
28 | Nc1[nH]c(=S)nc2nc(-c3ccccc3)c(-c3ccccc3)nc12 | 41.4% (active)
29 | C=C(C)C#CC(Cc1ccccc1)NCC1CC1 (configuration not stated) | 0.83% (inactive)
30 | COCCNC(=S)N(C)[C@H]1C[C@H]2c3[nH]c4ccccc4c3CCN2C[C@H]1[C@H](C)O | 0.81% (inactive)
31 | Cc1ccc(CN2CCCCC(NC(=O)C3CCCCC3)C2=O)cc1 (configuration not stated) | -0.58% (inactive)
32 | O=C(COc1ccc2c(C(F)(F)F)cc(=O)oc2c1)Nc1ccc2c(c1)OCCO2 | 4.46% (inactive)
33 | COC(=O)Nc1nc2ccc(C(=O)C3CC3)cc2[nH]1 | 4.25% (inactive)
34 | CC(=O)OCCN1CCCC12CCC(c1ccccc1)CC2 (configuration not stated) | 2.02% (inactive)
35 | COc1ccc(-n2c(SCC(=O)Nc3ccc4cn[nH]c4c3)nnc2-c2cccnc2)cc1 | 5.12% (inactive)
36 | Cc1ccc(Nc2nc(CSc3nnnn3-c3ccccc3)cc(=O)[nH]2)cc1 | 46.6% (active)
37 | C=C(C)C1CC23C(=O)C4(C(=O)c5ccccc5)C[C@@]5(C)CCC(CC2C1(C)C)(C4=O)C35OC (some centres not stated) | 8.07% (inactive)
38 | COc1ccc(CN2C(=O)N3Cc4cc(OC)ccc4C3CS2(=O)=O)cc1 (configuration not stated) | 1.88% (inactive)
39 | COC(=O)C1=C(C)N(Cc2ccccc2C(F)(F)F)C(=NCC2CC2)NC1c1cccc(Cl)c1 (configuration not stated) | 2.17% (inactive)
40 | CCCNC(=O)C1CC(=O)N(c2ccc(OCc3ccccc3)cc2)C1 (configuration not stated) | 1.21% (inactive)
41 | O=C(NC(=S)Nc1ccccc1C(=O)O)c1ccc(-c2ccc(Br)cc2)o1 | 69.5% (active)
42 | Cc1ccc(NS(=O)(=O)c2ccc(N/N=C/c3ccccc3OCC(=O)O)c([N+](=O)[O-])c2)c(C)c1 | 86.9% (active)
43 | COC(=O)C[C@H]1CC[C@H]2[C@H](COc3ccc(NC(=O)C4CC4)cc3C(=O)N2C)O1 | -1.01% (inactive)
44 | CCCCCCCCN1C(=O)[C@@H](CC(=O)NCCCC)C[C@@]2(C(=O)OC)C1=C[C@H](C(C)(C)C)O[C@@H]2C | 0.05% (inactive)

Row | SMILES | inhibition
45 | O=C(N[C@H](C(=O)N1CCC[C@H]1C(=O)NCCc1ccccc1Cl)c1ccccc1)c1ccccc1 | 3.45% (inactive)
46 | COc1cc(NC(=O)C2=CC(c3ccco3)=NS(=O)(=O)N2C)cc(OC)c1OC | 1.85% (inactive)
47 | O=C(CNS(=O)(=O)c1ccccc1F)N1CCN(c2ccccn2)CC1 | -0.14% (inactive)
48 | COC(=O)[C@]12C[C@H](CC(=O)NCc3cccs3)C(=O)N(CCc3ccc(OC)c(OC)c3)C1=C[C@H](C(C)C)O[C@@H]2C1CC1 | 3.01% (inactive)
49 | Cn1c(=O)c2ccccc2n(CC(=O)Nc2ccc3c(c2)OCCO3)c1=O | -1.32% (inactive)
50 | CCOC(=O)CSc1nncc2ccc(OC)c(OC)c12 | -1.96% (inactive)
51 | CCOc1ccc(CC(=O)Nc2ccc(S(=O)(=O)Nc3cc(C)on3)cc2)cc1OCC | 22.4% (inactive)
52 | O=C1CCCCC1C(=O)c1ccccc1 (configuration not stated) | -0.64% (inactive)
53 | O=C(Nc1ccccc1C(=O)O)c1ccc(N2C(=O)C3CC=CCC3C2=O)cc1 (configuration not stated) | 13.8% (inactive)
54 | CC(Sc1ncnc2c1cnn2-c1ccccc1)C(=O)Nc1ccc(N2CCOCC2)cc1 (configuration not stated) | 5.83% (inactive)
55 | CCCCCCCCN1C(=O)[C@@H](CC(=O)NCc2ccccc2)C[C@@]2(C(=O)OC)C1=C[C@H](C(C)(C)C)O[C@@H]2C | 1.31% (inactive)
56 | CCOC(=O)N1C(=O)C[C@](Sc2ccc(C)cc2)(C(=O)OC)[C@H]1c1ccccc1 | -2.71% (inactive)
57 | O=C(CSCc1ccc([N+](=O)[O-])cc1)NCCSCc1ccccc1 | -2.49% (inactive)
58 | O=C(CN1CCN(C(=O)c2ccco2)CC1)Nc1ccc2c(c1)OCO2 | 0.64% (inactive)
59 | Cc1ccc(S(=O)(=O)Nc2nc3ccccc3s2)cc1[N+](=O)[O-] | 45% (active)
60 | Brc1ccc(COCCc2cn(Cc3ccccc3)c3ccccc23)cc1 | 3.73% (inactive)
61 | COC(=O)[C@@]12CCCCC3=C1N(CCC3)C(=O)[C@H]2CC(=O)NCc1cccc2ccccc12 | 3.84% (inactive)
62 | CC(CC(=O)N1CCN(c2ccccc2)CC1)S(=O)(=O)c1ccc2c(c1)NC(=O)CS2 (configuration not stated) | -1.08% (inactive)
63 | C=CCSc1nnc2c(n1)-c1cccc3cccc-2c13 | 7.81% (inactive)
64 | Cc1ccc(C(C)C)c(OCCSc2nc3ccccc3n2CC(=O)O)c1 | 40.7% (active)
65 | CCOc1cc(C)ccc1OCc1nnc(SCC(=O)Nc2cccc(C(=O)O)c2)n1-c1ccccc1 | 42% (active)
66 | O=[N+]([O-])c1cc(Cl)cc(/C=N/NC(=S)Nc2cc(S(=O)(=O)N3CCOCC3)ccc2Cl)c1O | 37.7% (active)

Row | SMILES | inhibition
67 | Cc1ccc(S(=O)(=O)N(Cc2ccccc2)c2ccccn2)cc1[N+](=O)[O-] | -3.84% (inactive)
68 | COc1ccc(-c2cc(C(=O)NC(Cc3c[nH]c4ccccc34)C(=O)O)c(C)o2)cc1OC (configuration not stated) | 53.8% (active)
69 | C=CCn1c(SCC(N)=O)nnc1-c1ccccc1OC | 2.58% (inactive)
70 | C=CCn1c(=S)[nH]c2scc(-c3ccco3)c2c1=O | 51.7% (active)
71 | Cc1nc(C(F)(F)F)ccc1C(=O)N1CCC1(C)C(=O)NS(=O)(=O)c1ccccc1 (configuration not stated) | 4.76% (inactive)
72 | COC(=O)C1CN(CCc2ccccc2)CCS(=O)(=O)N1Cc1cccc(Cl)c1 (configuration not stated) | 1.15% (inactive)
73 | COC(=O)Cc1csc(Nc2c(C)n(C)n(-c3ccccc3)c2=O)n1 | 3.58% (inactive)
74 | CCOC(=O)N1CCN(C(=O)C[C@H]2C[C@@]3(C(=O)OC)C(=C[C@H](C4CCCC4)O[C@@H]3C)N(Cc3ccccc3)C2=O)CC1 | 1.98% (inactive)
75 | Brc1ccc2nc(-c3ccccc3)c(Cc3ccccc3)n2c1 | 13.1% (inactive)
76 | C#CCN([C@@H](C)C(=O)OCC)S(=O)(=O)c1ccc(Br)cc1F | 2.12% (inactive)
77 | Cc1ccc(NC(=O)Nc2nnc(-c3ccncc3)s2)cc1 | 56.5% (active)
78 | O=C(NNC(=S)NCCCN1CCOCC1)c1ccncc1 | -0.42% (inactive)
79 | COC(=O)c1cccc(NC(=O)CSc2nc(C)cc(=O)[nH]2)c1 | 6.31% (inactive)
80 | O=[N+]([O-])c1cc(S(=O)(=O)Nc2cccc(Cl)c2)ccc1N=Nc1c(O)[nH]c2ccccc12 | 8.1% (inactive)
81 | Cc1ccc(CSc2nnc(SCC(=O)NN=Cc3cc(Br)ccc3F)s2)cc1 | 5.78% (inactive)
82 | COc1ccc(SSc2ccc(OC)cc2C(=O)O)c(C(=O)O)c1 | 2.51% (inactive)
83 | COc1ccnc(NC(=S)N2CCN(c3ncc(C(F)(F)F)cc3Cl)CC2)c1 | 2.94% (inactive)
84 | COC(=O)[C@]12C[C@H](CC(=O)NCCc3ccccc3OC)C(=O)N(Cc3ccccc3)C1=C[C@H](C(C)C)O[C@@H]2C1CC1 | 0.77% (inactive)
85 | COC(=O)c1cccc(N(C(=O)c2ccco2)C(C(=O)NC2CCCC2)c2ccco2)c1 (configuration not stated) | -6.24% (inactive)
86 | CN(C)C(=O)N1CCN(C(=O)[C@@H](Cc2ccccc2)NC(=O)[C@H]2O[C@@H](n3ccc(N)nc3=O)[C@H](O)[C@@H]2O)CC1 | 2.21% (inactive)
87 | CC(C)CNc1cccc2c1S(=O)(=O)N[C@H](C)CO2 | 2.72% (inactive)
